# According to the supplement of paper PMC12282887:
# ± gives the standard deviation of the averaged measurements.
# How the values were obtained:
# Assay in all cases: promoter activity interaction Z-score (Lux/OD deviation from empty-vector control); higher = stronger promoter induction by the compound
# [1] = tested on: E. coli BW25113 acrABp lux reporter
# Summary of the method: (§1)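 Low-copy luxCDABE promoter reporters were carried by E. coli BW25113, either wild type or lacking one of three genes, grown in 40 µl LB Lennox in 384-well plates at 37°C. Each compound was run at four 1:2 dilutions in biological duplicates, with OD600 and luminescence read every 30 min for 12 h. Integration used 0–8 h for wild type and 1–9 h for deletion strains, and wells under 10% of the median growth value were removed. Luminescence normalised to growth was fitted against a control, and the Z-transformed residual is the score.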
# [2] = tested on: E. coli BW25113 micFp lux reporter
# Summary of the method: as §1
# [3] = tested on: E. coli BW25113 ompFp lux reporter
# Summary of the method: as §1
# [4] = tested on: E. coli BW25113 robp lux reporter
# Summary of the method: as §1
# [5] = tested on: E. coli BW25113 soxSp lux reporter
# Summary of the method: as §1
# [6] = tested on: E. coli BW25113 tolCp lux reporter
# Summary of the method: as §1
# [7] = 0.25 µg/ml, genetic background: wild type
# [8] = 0.25 µg/ml, genetic background: ΔmarA
# [9] = 0.25 µg/ml, genetic background: Δrob
# [10] = 0.25 µg/ml, genetic background: ΔsoxS
# [11] = 0.5 µg/ml, genetic background: wild type
# [12] = 0.5 µg/ml, genetic background: ΔmarA
# [13] = 0.5 µg/ml, genetic background: Δrob
# [14] = 0.5 µg/ml, genetic background: ΔsoxS
# [15] = 1 µg/ml, genetic background: wild type
# [16] = 1 µg/ml, genetic background: ΔmarA
# [17] = 1 µg/ml, genetic background: Δrob
# [18] = 1 µg/ml, genetic background: ΔsoxS
# [19] = 2 µg/ml, genetic background: wild type
# [20] = 2 µg/ml, genetic background: ΔmarA
# [21] = 2 µg/ml, genetic background: Δrob
# [22] = 2 µg/ml, genetic background: ΔsoxS
compound,measurement,setting,value
C/C(=C\C(=O)OCCCCCCCCC(=O)O)C[C@@H]1OC[C@H](C[C@@H]2O[C@H]2[C@@H](C)[C@H](C)O)[C@@H](O)[C@H]1O [Pseudomonic acid],promoter activity interaction Z-score,[1]; [7],-0.112 ± 0.0017
same,promoter activity interaction Z-score,[1]; [8],0.206 ± 0.33
same,promoter activity interaction Z-score,[1]; [9],0.0305 ± 0.27
same,promoter activity interaction Z-score,[1]; [10],-0.332 ± 0.5
same,promoter activity interaction Z-score,[1]; [11],-0.272 ± 0.0069
same,promoter activity interaction Z-score,[1]; [12],0.456 ± 0.14
same,promoter activity interaction Z-score,[1]; [13],-0.0699 ± 0.0047
same,promoter activity interaction Z-score,[1]; [14],-0.0985 ± 0.042
same,promoter activity interaction Z-score,[1]; [15],-0.204 ± 0.26
same,promoter activity interaction Z-score,[1]; [16],0.378 ± 0.38
same,promoter activity interaction Z-score,[1]; [17],-0.109 ± 0.35
same,promoter activity interaction Z-score,[1]; [18],0.483 ± 0.38
same,promoter activity interaction Z-score,[1]; [19],-0.0697 ± 0.066
same,promoter activity interaction Z-score,[1]; [20],-0.0876 ± 0.43
same,promoter activity interaction Z-score,[1]; [21],0.431 ± 0.61
same,promoter activity interaction Z-score,[1]; [22],-0.262 ± 0.13
same,promoter activity interaction Z-score,[2]; [7],-0.00251 ± 0.014
same,promoter activity interaction Z-score,[2]; [8],-0.0765 ± 0.049
same,promoter activity interaction Z-score,[2]; [9],0.0594 ± 0.055
same,promoter activity interaction Z-score,[2]; [10],-0.253 ± 0.16
same,promoter activity interaction Z-score,[2]; [11],-0.108 ± 0.12
same,promoter activity interaction Z-score,[2]; [12],0.0535 ± 0.005
same,promoter activity interaction Z-score,[2]; [13],-0.0538 ± 0.014
same,promoter activity interaction Z-score,[2]; [14],0.11 ± 0.00091
same,promoter activity interaction Z-score,[2]; [15],-0.064 ± 0.06
same,promoter activity interaction Z-score,[2]; [16],-0.0233 ± 0.076
same,promoter activity interaction Z-score,[2]; [17],-0.144 ± 0.018
same,promoter activity interaction Z-score,[2]; [18],0.271 ± 0.095
same,promoter activity interaction Z-score,[2]; [19],-0.0515 ± 0.13
same,promoter activity interaction Z-score,[2]; [20],-0.351 ± 0.054
same,promoter activity interaction Z-score,[2]; [21],-0.275 ± 0.0059
same,promoter activity interaction Z-score,[2]; [22],-0.431 ± 0.085
same,promoter activity interaction Z-score,[3]; [7],0.431 ± 0.041
same,promoter activity interaction Z-score,[3]; [8],0.122 ± 0.59
same,promoter activity interaction Z-score,[3]; [9],0.647 ± 0.08
same,promoter activity interaction Z-score,[3]; [10],0.0332 ± 0.47
same,promoter activity interaction Z-score,[3]; [11],0.435 ± 0.061
same,promoter activity interaction Z-score,[3]; [12],0.376 ± 0.74
same,promoter activity interaction Z-score,[3]; [13],0.561 ± 0.78
same,promoter activity interaction Z-score,[3]; [14],0.388 ± 0.58
same,promoter activity interaction Z-score,[3]; [15],0.248 ± 0.034
same,promoter activity interaction Z-score,[3]; [16],0.569 ± 0.62
same,promoter activity interaction Z-score,[3]; [17],-0.0747 ± 0.3
same,promoter activity interaction Z-score,[3]; [18],0.938 ± 0.33
same,promoter activity interaction Z-score,[3]; [19],1.46 ± 0.058
same,promoter activity interaction Z-score,[3]; [20],1.34 ± 1.3
same,promoter activity interaction Z-score,[3]; [21],1.51 ± 0.36
same,promoter activity interaction Z-score,[3]; [22],1.34 ± 0.34
same,promoter activity interaction Z-score,[4]; [7],0.653 ± 0.041
same,promoter activity interaction Z-score,[4]; [8],0.421 ± 0.4
same,promoter activity interaction Z-score,[4]; [9],0.357 ± 0.37
same,promoter activity interaction Z-score,[4]; [10],0.316 ± 0.48
same,promoter activity interaction Z-score,[4]; [11],0.392 ± 0.59
same,promoter activity interaction Z-score,[4]; [12],0.85 ± 0.05
same,promoter activity interaction Z-score,[4]; [13],0.39 ± 0.34
same,promoter activity interaction Z-score,[4]; [14],0.257 ± 0.2
same,promoter activity interaction Z-score,[4]; [15],0.263 ± 0.2
same,promoter activity interaction Z-score,[4]; [16],0.154 ± 0.026
same,promoter activity interaction Z-score,[4]; [17],0.375 ± 0.08
same,promoter activity interaction Z-score,[4]; [18],0.843 ± 0.45
same,promoter activity interaction Z-score,[4]; [19],-0.842 ± 0.42
same,promoter activity interaction Z-score,[4]; [20],-1.15 ± 0.4
same,promoter activity interaction Z-score,[4]; [21],-1.28 ± 0.23
same,promoter activity interaction Z-score,[4]; [22],-1.41 ± 0.72
same,promoter activity interaction Z-score,[5]; [7],-0.0625 ± 0.032
same,promoter activity interaction Z-score,[5]; [8],-0.0981 ± 0.09
same,promoter activity interaction Z-score,[5]; [9],0.0456 ± 0.03
same,promoter activity interaction Z-score,[5]; [10],-0.226 ± 0.46
same,promoter activity interaction Z-score,[5]; [11],-0.257 ± 0.034
same,promoter activity interaction Z-score,[5]; [12],-0.0627 ± 0.0052
same,promoter activity interaction Z-score,[5]; [13],-0.182 ± 0.0097
same,promoter activity interaction Z-score,[5]; [14],-0.102 ± 0.24
same,promoter activity interaction Z-score,[5]; [15],-0.14 ± 0.14
same,promoter activity interaction Z-score,[5]; [16],-0.143 ± 0.15
same,promoter activity interaction Z-score,[5]; [17],-0.259 ± 0.033
same,promoter activity interaction Z-score,[5]; [18],0.137 ± 0.11
same,promoter activity interaction Z-score,[5]; [19],0.249 ± 0.064
same,promoter activity interaction Z-score,[5]; [20],0.277 ± 0.25
same,promoter activity interaction Z-score,[5]; [21],0.0902 ± 0.012
same,promoter activity interaction Z-score,[5]; [22],0.748 ± 0.0089
same,promoter activity interaction Z-score,[6]; [7],-0.891 ± 0.62
same,promoter activity interaction Z-score,[6]; [8],-0.0344 ± 0.2
same,promoter activity interaction Z-score,[6]; [9],-0.281 ± 0.4
same,promoter activity interaction Z-score,[6]; [10],-1.37 ± 0.18
same,promoter activity interaction Z-score,[6]; [11],-0.126 ± 0.82
same,promoter activity interaction Z-score,[6]; [12],0.395 ± 0.35
same,promoter activity interaction Z-score,[6]; [13],-0.919 ± 0.45
same,promoter activity interaction Z-score,[6]; [14],-0.306 ± 0.13
same,promoter activity interaction Z-score,[6]; [15],-0.0576 ± 0.9
same,promoter activity interaction Z-score,[6]; [16],0.349 ± 1.1
same,promoter activity interaction Z-score,[6]; [17],-0.441 ± 0.81
same,promoter activity interaction Z-score,[6]; [18],0.0561 ± 0.82
same,promoter activity interaction Z-score,[6]; [19],0.277 ± 0.14
same,promoter activity interaction Z-score,[6]; [20],-0.606 ± 0.55
same,promoter activity interaction Z-score,[6]; [21],0.432 ± 0.075
same,promoter activity interaction Z-score,[6]; [22],-1.08 ± 0.07
